Assay results as given in the supplement of paper PMC10849652.
About 7,900 targets were measured; listed, in parts, are those with a hit and a random draw of the rest. About 0.6% of all pairs of compound and target were hits.

Experiments:
Experiment in all cases: log2 fold change, soluble protein after heating vs DMSO (PISA); higher = thermal stabilisation; K562 cells, 10 uM, 30 min; active = over 0.2 and 3.5 SD of the protein, either way, in both replicates (recomputed)
[1] = compound: C1COCCN1CCN2C3=CC=CC=C3N=C2NC(=O)C4=CC(=CC=C4)[N+](=O)[O-] [IRAK-1-4 Inhibitor I]
Summary of the method: (§1)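 K562 cells at 2×10^6 cells/mL were treated for 30 min with 10 μM compound, and aliquots were heated for 3 min over 48°C-58°C before pooling. Extraction used PBS with 0.5% NP-40 at 4°C, and soluble protein was the supernatant after 21,000xg for 90 min, measured by TMTpro 16plex LC-MS/MS with channel sums equalised. Thermal stability values, relative to control samples and from duplicates, are log2 fold changes.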

[2] = compound: C=CC(=O)N1CCC[C@@H](n2nc(-c3ccc(Oc4ccccc4)cc3)c3c(N)ncnc32)C1 [ibrutinib]
Summary of the method: as §1

[3] = compound: CC(=O)c1cnc2ccc(-c3cc(Cl)c(O)c(Cl)c3)nc2c1N[C@H]1CC[C@H](CN(C)C)CC1
Summary of the method: as §1

[4] = compound: CC(C)(C)Cn1c(N)nc2ccc(-c3[nH]c(C(C)(C)C)nc3-c3ccc(F)cc3)nc21 [ralimetinib]
Summary of the method: as §1

[5] = compound: CC(C)(O)CC(=O)NCCn1ccc2ncnc(Nc3ccc(Oc4cccc(C(F)(F)F)c4)c(Cl)c3)c21
Summary of the method: as §1

[6] = compound: CC(C)C1=C2N=C(C=C(N2N=C1)NCC3=CC=CC=C3)NCCCCCCN
Summary of the method: as §1

[7] = compound: CC(C)C[C@@H](C=O)NC(=O)[C@H](CC(C)C)NC(=O)[C@H](CC(C)C)NC(=O)OCc1ccccc1
Summary of the method: as §1

[8] = compound: CC(C)N(C[C@H]1O[C@@H](n2cnc3c(N)ncnc32)[C@H](O)[C@@H]1O)[C@H]1C[C@@H](CCc2nc3cc(C(C)(C)C)ccc3[nH]2)C1 [pinometostat]
Summary of the method: as §1

[9] = compound: CC1=C(C(CC(=O)N1)C2=CC=C(C=C2)C(F)(F)F)C(=O)NC3=C(C=C4C(=C3)C=NN4)F
Summary of the method: as §1

[10] = compound: CC1=C(C2=C(C=C1)C(=O)C3=CC=CC=C3N2CCCN)C
Summary of the method: as §1

[11] = compound: CC1=C(C=C(C=C1)NC(=O)C2=CC(=CC=C2)C(C)(C)C#N)NC3=CC4=C(C=C3)N=CN(C4=O)C
Summary of the method: as §1

[12] = compound: CC1=C(C=C(C=C1)NC(=O)C2=CC(=CC=C2)N(C)C)NC(=O)C3=CC=C(C=C3)O
Summary of the method: as §1

[13] = compound: CC1=CC=C(C=C1)SC2=C3C=C(SC3=CN=C2)C(=O)N
Summary of the method: as §1

[14] = compound: CC1=NC(=CC=C1)C2=C(N=C(N2)C(C)(C)C)C3=CC4=NC=CN=C4C=C3
Summary of the method: as §1

[15] = compound: CCCCN(Cc1ccc(C(=O)NO)cc1)C(=O)Nc1ccccc1 [Nexturastat A]
Summary of the method: as §1

[16] = compound: CCCS(=O)(=O)Nc1ccc(F)c(C(=O)c2c[nH]c3ncc(-c4ccc(Cl)cc4)cc23)c1F [vemurafenib]
Summary of the method: as §1

[17] = compound: CCCS(=O)(=O)Nc1ccc(F)c(C(=O)c2c[nH]c3ncc(Cl)cc23)c1F
Summary of the method: as §1

[18] = compound: CCCc1cc(C)[nH]c(=O)c1CNC(=O)c1cc(-c2ccnc(N3CCN(C)CC3)c2)cc2c1cnn2C(C)C
Summary of the method: as §1

[19] = compound: CCN(CC)Cc1ccc2cc(COC(=O)Nc3ccc(C(=O)NO)cc3)ccc2c1 [givinostat]
Summary of the method: as §1

[20] = compound: CCN(CCCOc1ccc2c(Nc3cc(CC(=O)Nc4cccc(F)c4)[nH]n3)ncnc2c1)CCOP(=O)(O)O [barasertib]
Summary of the method: as §1

Measured: log2 fold change

FAM117A (UniProt Q9C073)
active: [3] -0.833
inactive: [1] -0.004 | [2] 0.001 | [4] -0.125 | [5] -0.068 | [6] -0.102 | [7] 0.126 | [8] -0.003 | [9] 0.042 | [10] 0.011 | [11] 0.036 | [12] 0.013 | [13] -0.007 | [14] -0.034 | [15] 0.004 | [16] -0.023 | [17] -0.004 | [18] -0.001 | [19] 0.109 | [20] 0.053

DSN1 (UniProt Q9H410)
inactive: [1] -0.143 | [2] -0.038 | [3] -0.041 | [4] -0.131 | [5] -0.055 | [6] -0.106 | [7] 0.004 | [8] -0.037 | [9] -0.036 | [10] -0.045 | [11] -0.02 | [12] -0.096 | [13] -0.003 | [14] 0.021 | [15] 0.051 | [16] 0.133 | [17] 0.022 | [18] 0.004 | [19] 0.053 | [20] 0.075

EFL1 (UniProt Q7Z2Z2)
Chain of UniProt Q7Z2Z2 (Q7Z2Z2 whole entry, looked up): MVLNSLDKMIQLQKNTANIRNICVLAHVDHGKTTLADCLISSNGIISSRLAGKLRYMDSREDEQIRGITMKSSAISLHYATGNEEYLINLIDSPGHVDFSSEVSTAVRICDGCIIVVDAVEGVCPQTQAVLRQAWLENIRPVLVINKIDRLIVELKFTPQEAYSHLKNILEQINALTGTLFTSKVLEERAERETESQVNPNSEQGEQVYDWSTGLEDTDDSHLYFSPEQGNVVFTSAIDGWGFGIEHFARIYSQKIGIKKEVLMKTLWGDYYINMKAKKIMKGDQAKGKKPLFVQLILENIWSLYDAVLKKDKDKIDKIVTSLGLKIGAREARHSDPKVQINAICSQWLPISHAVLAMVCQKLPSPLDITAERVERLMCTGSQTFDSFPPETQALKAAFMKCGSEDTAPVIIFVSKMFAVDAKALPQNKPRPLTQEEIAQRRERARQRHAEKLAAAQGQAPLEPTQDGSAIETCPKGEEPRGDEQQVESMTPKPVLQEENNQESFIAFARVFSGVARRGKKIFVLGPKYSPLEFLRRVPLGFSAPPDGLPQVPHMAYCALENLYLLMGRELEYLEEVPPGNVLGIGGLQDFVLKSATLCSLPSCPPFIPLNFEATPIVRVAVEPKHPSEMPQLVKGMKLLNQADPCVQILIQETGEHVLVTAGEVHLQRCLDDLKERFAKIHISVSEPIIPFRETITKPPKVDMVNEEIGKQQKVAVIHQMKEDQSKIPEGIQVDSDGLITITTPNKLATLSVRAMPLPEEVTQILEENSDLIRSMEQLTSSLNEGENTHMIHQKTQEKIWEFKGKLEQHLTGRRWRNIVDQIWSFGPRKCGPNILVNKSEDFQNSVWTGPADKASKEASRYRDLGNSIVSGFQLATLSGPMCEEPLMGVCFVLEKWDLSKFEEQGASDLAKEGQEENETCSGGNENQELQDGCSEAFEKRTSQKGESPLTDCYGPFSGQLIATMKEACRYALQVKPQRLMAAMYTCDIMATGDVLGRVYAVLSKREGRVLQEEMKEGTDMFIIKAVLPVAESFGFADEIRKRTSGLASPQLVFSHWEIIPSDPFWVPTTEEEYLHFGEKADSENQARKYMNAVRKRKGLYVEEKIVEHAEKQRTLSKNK
inactive: [1] 0.016 | [2] -0.019 | [3] -0.039 | [4] -0.004 | [5] -0.069 | [6] -0.103 | [7] 0.03 | [8] 0.005 | [9] -0.009 | [10] -0.058 | [11] -0.025 | [12] 0.004 | [13] 0.016 | [14] 0.012 | [15] -0.11 | [16] 0.04 | [17] 0.036 | [18] 0.008 | [19] 0.004 | [20] 0.05

CTSZ (UniProt Q9UBR2)
inactive: [1] 0.008 | [2] -0.02 | [3] 0.053 | [4] -0.062 | [5] 0 | [7] 0.082 | [8] -0.076 | [9] 0.015 | [10] -0.036 | [11] -0.009 | [12] -0.004 | [13] 0.025 | [14] 0.002 | [15] -0.009 | [16] -0.026 | [17] -0.045 | [18] -0.017 | [19] 0.152 | [20] 0.027
active: [6] -0.395

DNAJB12 (UniProt Q9NXW2)
active: [4] -0.767
inactive: [1] -0.026 | [2] 0.004 | [3] -0.013 | [5] -0.032 | [6] -0.012 | [7] 0.076 | [8] 0.021 | [9] 0.05 | [10] 0.022 | [11] -0.071 | [12] -0.017 | [13] -0.002 | [14] 0.017 | [15] 0.044 | [16] 0.008 | [17] 0.008 | [18] -0.069 | [19] 0.06 | [20] -0.001

EXOC4 (UniProt Q96A65)
active: [6] -0.442
inactive: [1] -0.123 | [2] -0.028 | [3] -0.007 | [4] 0.024 | [5] -0.099 | [7] 0.04 | [8] 0.143 | [9] 0.035 | [10] -0.01 | [11] -0.021 | [12] 0.029 | [13] 0.021 | [14] 0.001 | [15] 0.209 | [16] -0.003 | [17] 0.098 | [18] 0.01 | [19] 0.133 | [20] 0.139

EXOC1 (UniProt Q9NV70)
active: [6] -0.419
inactive: [1] -0.085 | [2] -0.015 | [3] -0.033 | [4] 0.112 | [5] -0.151 | [7] 0.018 | [8] 0.214 | [9] 0.052 | [10] 0.071 | [11] -0.026 | [12] -0.01 | [13] 0.019 | [14] 0.027 | [15] 0.115 | [16] -0.023 | [17] 0.028 | [18] 0.08 | [19] 0.07 | [20] 0.082

DMXL1 (UniProt Q9Y485)
inactive: [1] -0.005 | [2] 0.002 | [3] -0.035 | [4] 0.028 | [5] -0.085 | [6] -0.231 | [7] 0.019 | [8] 0.042 | [9] -0.005 | [10] 0.069 | [11] -0.075 | [12] -0.004 | [13] 0.025 | [14] 0.017 | [15] 0.044 | [16] 0.008 | [17] 0.032 | [18] 0.043 | [19] 0.076 | [20] 0.068

DHX36 (UniProt Q9H2U1)
Chain of UniProt Q9H2U1 (Q9H2U1 whole entry, looked up): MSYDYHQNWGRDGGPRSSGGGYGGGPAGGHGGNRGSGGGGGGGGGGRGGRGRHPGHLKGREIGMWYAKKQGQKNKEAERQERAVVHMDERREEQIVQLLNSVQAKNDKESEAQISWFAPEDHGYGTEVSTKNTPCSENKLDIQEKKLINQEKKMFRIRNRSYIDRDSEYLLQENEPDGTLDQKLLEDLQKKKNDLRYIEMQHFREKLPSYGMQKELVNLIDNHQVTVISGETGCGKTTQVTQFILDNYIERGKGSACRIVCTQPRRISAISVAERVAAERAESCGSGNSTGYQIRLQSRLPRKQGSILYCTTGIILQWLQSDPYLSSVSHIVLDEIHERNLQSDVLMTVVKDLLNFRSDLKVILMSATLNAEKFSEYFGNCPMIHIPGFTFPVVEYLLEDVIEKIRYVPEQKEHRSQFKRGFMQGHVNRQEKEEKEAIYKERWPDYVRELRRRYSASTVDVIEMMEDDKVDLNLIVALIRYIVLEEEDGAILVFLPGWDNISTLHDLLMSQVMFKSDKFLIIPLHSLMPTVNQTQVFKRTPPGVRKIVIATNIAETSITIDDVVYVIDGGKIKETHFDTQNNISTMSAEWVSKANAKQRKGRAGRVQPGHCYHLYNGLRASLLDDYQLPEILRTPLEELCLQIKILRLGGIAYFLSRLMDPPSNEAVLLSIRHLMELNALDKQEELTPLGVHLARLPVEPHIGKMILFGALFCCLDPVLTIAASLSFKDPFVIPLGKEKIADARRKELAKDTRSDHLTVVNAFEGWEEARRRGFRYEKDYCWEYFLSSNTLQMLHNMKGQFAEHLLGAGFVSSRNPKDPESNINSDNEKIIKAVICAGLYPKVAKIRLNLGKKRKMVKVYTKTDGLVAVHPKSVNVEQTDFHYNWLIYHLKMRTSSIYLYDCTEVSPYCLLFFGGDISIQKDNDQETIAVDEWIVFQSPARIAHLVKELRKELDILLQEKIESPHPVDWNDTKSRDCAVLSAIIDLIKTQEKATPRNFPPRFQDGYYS
inactive: [1] -0.053 | [2] 0.014 | [3] 0.001 | [4] 0.111 | [5] 0.009 | [6] -0.025 | [7] 0.056 | [8] 0.153 | [9] 0.031 | [10] -0.206 | [11] 0.015 | [12] 0 | [13] -0.034 | [14] -0.033 | [15] 0.111 | [16] 0.012 | [17] 0.02 | [18] -0.005 | [19] -0.031 | [20] -0.064

DCAF16 (UniProt Q9NXF7)
Chain of UniProt Q9NXF7 (Q9NXF7 whole entry, looked up): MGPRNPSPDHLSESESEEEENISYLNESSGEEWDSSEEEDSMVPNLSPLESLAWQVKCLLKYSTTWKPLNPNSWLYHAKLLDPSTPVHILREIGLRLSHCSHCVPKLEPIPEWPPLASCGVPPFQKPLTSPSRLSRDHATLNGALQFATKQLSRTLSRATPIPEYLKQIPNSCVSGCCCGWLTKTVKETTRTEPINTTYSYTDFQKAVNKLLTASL
inactive: [1] -0.04 | [2] 0.017 | [3] 0.039 | [4] 0.034 | [5] -0.052 | [6] -0.027 | [7] 0.018 | [8] 0.055 | [9] -0.047 | [10] -0.105 | [11] -0.036 | [12] -0.013 | [13] 0.059 | [14] -0.015 | [15] 0.063 | [16] 0.151 | [17] 0.185 | [18] 0.042 | [19] -0.016 | [20] 0.024

DTWD1 (UniProt Q8N5C7)
Chain of UniProt Q8N5C7 (Q8N5C7 whole entry, looked up): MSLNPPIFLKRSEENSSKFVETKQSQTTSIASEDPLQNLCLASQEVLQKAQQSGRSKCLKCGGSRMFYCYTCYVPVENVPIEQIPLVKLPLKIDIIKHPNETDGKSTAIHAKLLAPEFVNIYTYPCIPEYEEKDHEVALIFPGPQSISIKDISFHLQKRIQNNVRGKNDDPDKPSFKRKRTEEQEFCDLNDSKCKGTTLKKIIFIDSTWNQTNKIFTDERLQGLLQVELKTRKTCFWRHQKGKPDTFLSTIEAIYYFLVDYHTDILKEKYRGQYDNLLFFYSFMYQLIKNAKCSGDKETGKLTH
inactive: [1] 0.043 | [2] 0.014 | [3] 0.076 | [4] 0 | [5] -0.022 | [6] 0.161 | [7] -0.021 | [8] -0.026 | [9] -0.109 | [10] 0.136 | [11] 0.05 | [12] -0.042 | [13] 0.023 | [14] 0.081 | [15] -0.072 | [16] 0.115 | [17] -0.013 | [18] 0.036 | [19] -0.172 | [20] -0.027

EVC2 (UniProt Q86UK5)
Chain of UniProt Q86UK5 (Q86UK5 whole entry, looked up): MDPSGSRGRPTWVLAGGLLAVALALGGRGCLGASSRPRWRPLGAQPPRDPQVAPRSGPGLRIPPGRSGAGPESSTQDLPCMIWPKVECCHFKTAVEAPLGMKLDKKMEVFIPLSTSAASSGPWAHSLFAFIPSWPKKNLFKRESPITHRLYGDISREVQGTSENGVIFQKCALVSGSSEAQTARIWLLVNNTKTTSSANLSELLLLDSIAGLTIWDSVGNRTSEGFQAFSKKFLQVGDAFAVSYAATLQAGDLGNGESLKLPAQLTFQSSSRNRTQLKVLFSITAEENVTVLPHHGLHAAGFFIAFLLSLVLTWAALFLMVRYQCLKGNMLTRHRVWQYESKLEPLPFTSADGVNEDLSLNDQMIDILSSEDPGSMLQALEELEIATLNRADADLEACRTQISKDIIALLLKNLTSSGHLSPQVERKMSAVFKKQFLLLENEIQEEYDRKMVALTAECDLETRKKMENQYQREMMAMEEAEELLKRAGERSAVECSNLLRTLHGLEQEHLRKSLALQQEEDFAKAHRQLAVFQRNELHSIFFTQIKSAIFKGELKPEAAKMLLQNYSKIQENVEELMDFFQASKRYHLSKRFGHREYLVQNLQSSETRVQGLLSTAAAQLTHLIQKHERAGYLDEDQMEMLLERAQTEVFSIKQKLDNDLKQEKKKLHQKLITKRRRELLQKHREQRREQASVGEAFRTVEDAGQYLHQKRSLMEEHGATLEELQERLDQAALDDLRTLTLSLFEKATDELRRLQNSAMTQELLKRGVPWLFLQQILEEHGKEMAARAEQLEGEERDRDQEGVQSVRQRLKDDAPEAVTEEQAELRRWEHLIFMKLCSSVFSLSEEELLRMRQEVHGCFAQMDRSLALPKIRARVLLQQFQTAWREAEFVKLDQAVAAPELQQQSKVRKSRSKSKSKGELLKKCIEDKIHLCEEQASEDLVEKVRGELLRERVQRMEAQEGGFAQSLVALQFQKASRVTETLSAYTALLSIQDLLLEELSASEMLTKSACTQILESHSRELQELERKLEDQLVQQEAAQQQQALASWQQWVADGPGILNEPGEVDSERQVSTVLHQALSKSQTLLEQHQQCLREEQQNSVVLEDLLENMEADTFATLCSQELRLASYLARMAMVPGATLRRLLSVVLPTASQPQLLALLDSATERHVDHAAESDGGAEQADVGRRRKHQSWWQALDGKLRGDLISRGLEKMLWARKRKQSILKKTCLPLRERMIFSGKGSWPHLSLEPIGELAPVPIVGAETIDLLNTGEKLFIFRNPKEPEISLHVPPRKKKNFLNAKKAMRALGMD
inactive: [1] 0.052 | [2] 0.032 | [3] -0.061 | [4] -0.15 | [5] 0.038 | [6] 0.064 | [7] 0.038 | [8] -0.011 | [9] 0.091 | [10] -0.014 | [11] -0.263 | [12] -0.146 | [13] -0.006 | [14] -0.018 | [15] 0.046 | [16] -0.073 | [17] -0.054 | [18] 0.16 | [19] 0.06 | [20] -0.064

DDX46 (UniProt Q7L014)
Chain of UniProt Q7L014 (Q7L014 whole entry, looked up): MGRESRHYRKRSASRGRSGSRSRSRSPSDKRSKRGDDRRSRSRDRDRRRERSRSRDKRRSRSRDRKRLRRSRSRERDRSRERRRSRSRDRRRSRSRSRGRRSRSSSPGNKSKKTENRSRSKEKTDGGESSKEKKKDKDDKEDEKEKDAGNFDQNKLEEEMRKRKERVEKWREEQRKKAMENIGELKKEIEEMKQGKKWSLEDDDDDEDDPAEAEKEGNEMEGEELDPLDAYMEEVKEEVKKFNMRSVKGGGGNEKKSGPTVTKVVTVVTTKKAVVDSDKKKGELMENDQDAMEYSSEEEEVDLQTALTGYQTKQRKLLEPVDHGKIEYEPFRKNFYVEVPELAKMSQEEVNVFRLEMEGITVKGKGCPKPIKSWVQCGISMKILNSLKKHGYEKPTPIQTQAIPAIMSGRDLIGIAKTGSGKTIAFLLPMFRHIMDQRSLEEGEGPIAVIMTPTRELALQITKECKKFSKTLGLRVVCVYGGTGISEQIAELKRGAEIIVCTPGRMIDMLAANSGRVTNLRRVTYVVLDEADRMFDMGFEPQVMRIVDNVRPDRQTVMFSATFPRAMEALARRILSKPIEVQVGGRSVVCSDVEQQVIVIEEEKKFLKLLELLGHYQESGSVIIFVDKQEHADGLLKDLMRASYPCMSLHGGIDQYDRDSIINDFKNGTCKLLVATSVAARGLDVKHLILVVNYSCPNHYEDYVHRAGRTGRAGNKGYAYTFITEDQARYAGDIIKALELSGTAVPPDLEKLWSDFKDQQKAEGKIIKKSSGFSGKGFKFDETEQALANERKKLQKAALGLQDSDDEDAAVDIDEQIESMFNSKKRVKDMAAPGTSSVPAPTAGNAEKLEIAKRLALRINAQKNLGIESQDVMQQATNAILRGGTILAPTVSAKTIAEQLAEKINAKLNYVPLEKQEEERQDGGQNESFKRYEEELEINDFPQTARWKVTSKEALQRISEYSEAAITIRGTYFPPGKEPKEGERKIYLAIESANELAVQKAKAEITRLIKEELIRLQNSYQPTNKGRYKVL
inactive: [1] -0.113 | [2] -0.034 | [3] -0.299 | [4] -0.095 | [5] -0.18 | [6] -0.034 | [7] 0.026 | [8] -0.066 | [9] -0.107 | [10] 0.152 | [11] 0.123 | [12] -0.117 | [13] 0 | [14] 0.069 | [15] -0.069 | [16] 0.099 | [17] 0.136 | [18] 0.001 | [19] 0.171 | [20] 0.13

DHCR7 (UniProt Q9UBM7)
active: [19] 0.808
inactive: [1] -0.045 | [2] -0.091 | [3] -0.085 | [4] 0.056 | [5] 0.067 | [6] -0.021 | [7] 0.011 | [8] 0.199 | [9] 0.037 | [10] 0.15 | [11] -0.037 | [12] -0.028 | [13] -0.055 | [14] 0.023 | [15] 0.104 | [16] 0.011 | [17] 0.039 | [18] 0.139 | [20] 0.204

DPH5 isoform 5 (UniProt Q9H2P9)
inactive: [1] 0.036 | [2] 0.025 | [3] -0.01 | [4] -0.018 | [5] -0.053 | [6] 0.045 | [7] -0.071 | [8] -0.009 | [9] 0.022 | [10] 0.027 | [11] 0.009 | [12] -0.01 | [13] 0.046 | [14] 0.042 | [15] -0.079 | [16] -0.041 | [17] 0.087 | [18] -0.045 | [19] -0.105 | [20] -0.006
